Source: PubChem BioAssay AID1159580 (chemical genetic matrix, 2015)
The whole screen tested about 5,500 compounds, of which about 2,000 (36%) were called active. About 18% were inconclusive and are not listed. No stated cut-off is given here; in the data, active means normalized growth mostly below about 0.91 (no sharp cut-off); inconclusive means no clear call, values can overlap the other calls; inactive means mostly above about 0.92. The list shows a part of the results.

Assay: chemical genetic growth profiling, strain panel (AID 1159580);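 further: tested at 20 µM; growth read once vehicle control cultures reached saturation at 30 °C; 1 = growth at the plate median or of vehicle wells; lower values mean less growth of the strain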
Details: growth OD

Measured: normalized growth

CNC(=O)Oc1ccccc1OC(C)C
inactive: S. cerevisiae deletion strains, locus YJR043C, strain POL32, active compounds read low 1.01 | S. cerevisiae deletion strains, locus YJR075W, strain HOC1, active compounds read low 1.02 | S. cerevisiae deletion strains, locus YKL009W, strain mrt4, active compounds read low 0.986 | S. cerevisiae deletion strains, locus YKL068W, active compounds read low 0.991 | S. cerevisiae deletion strains, locus YKL085W, strain MDH1 (second series), active compounds read low 0.982 | S. cerevisiae deletion strains, locus YKL085W, strain MDH1, active compounds read low 0.982 | S. cerevisiae deletion strains, locus YKL160W, strain elf1, active compounds read low 0.996 | S. cerevisiae deletion strains, locus YKL190W, strain CNB1, active compounds read low 1.01 | S. cerevisiae deletion strains, locus YKR001C, strain vps1, active compounds read low 0.99 | S. cerevisiae deletion strains, locus YKR026C, strain gcn3, active compounds read low 0.993 | S. cerevisiae deletion strains, locus YKR091W, strain srl3, active compounds read low 0.989 | S. cerevisiae deletion strains, locus YLL001W, strain dnm1, active compounds read low 0.995 | S. cerevisiae deletion strains, locus YLL026W, active compounds read low 0.986 | S. cerevisiae deletion strains, locus YLL041C, strain sdh2, active compounds read low 0.994 | S. cerevisiae deletion strains, locus YLR027C, strain aat2, active compounds read low 0.995 | S. cerevisiae deletion strains, locus YLR039C, strain RIC1, active compounds read low 1.05 | S. cerevisiae deletion strains, locus YLR058C, strain SHM2, active compounds read low 1.02 | S. cerevisiae deletion strains, locus YLR102C, strain apc9, active compounds read low 0.988 | S. cerevisiae deletion strains, locus YLR221C, strain rsa3, active compounds read low 0.986 | S. cerevisiae deletion strains, locus YLR258W, strain gsy2, active compounds read low 0.984 | S. cerevisiae deletion strains, locus YLR262C, strain YPT6 (second series), active compounds read low 1.01 | S. cerevisiae deletion strains, locus YLR262C, strain YPT6, active compounds read low 1.06 | S. cerevisiae deletion strains, locus YLR268W, strain sec22, active compounds read low 0.99 | S. cerevisiae deletion strains, locus YLR320W, strain mms22, active compounds read low 0.987 | S. cerevisiae deletion strains, locus YLR330W, strain CHS5, active compounds read low 1.02 | S. cerevisiae deletion strains, locus YLR342W, strain FKS1 (second series), active compounds read low 1 | S. cerevisiae deletion strains, locus YLR342W, strain FKS1, active compounds read low 0.99 | S. cerevisiae deletion strains, locus YLR357W, strain rsc2, active compounds read low 0.953 | S. cerevisiae deletion strains, locus YLR370C, strain arc18, active compounds read low 0.992 | S. cerevisiae deletion strains, locus YLR371W, strain rom2, active compounds read low 0.987 | S. cerevisiae deletion strains, locus YLR384C, strain iki3, active compounds read low 0.99 | S. cerevisiae deletion strains, locus YLR418C, strain cdc73, active compounds read low 0.97 | S. cerevisiae deletion strains, locus YML016C, strain PPZ1, active compounds read low 1.03 | S. cerevisiae deletion strains, locus YML032C, strain rad52, active compounds read low 0.989 | S. cerevisiae deletion strains, locus YML120C, strain ndi1, active compounds read low 0.986 | S. cerevisiae deletion strains, locus YML124C, strain tub3, active compounds read low 0.991 | S. cerevisiae deletion strains, locus YMR058W, strain fet3, active compounds read low 0.989 | S. cerevisiae deletion strains, locus YMR078C, strain ctf18, active compounds read low 0.985 | S. cerevisiae deletion strains, locus YMR125W, strain sto1, active compounds read low 0.957 | S. cerevisiae deletion strains, locus YMR129W, active compounds read low 0.995 | S. cerevisiae deletion strains, locus YMR205C, strain PFK2, active compounds read low 0.984 | S. cerevisiae deletion strains, locus YMR223W, strain ubp8, active compounds read low 0.986 | S. cerevisiae deletion strains, locus YMR231W, strain pep5, active compounds read low 0.988 | S. cerevisiae deletion strains, locus YMR263W, strain SAP30, active compounds read low 1.03 | S. cerevisiae deletion strains, locus YMR307W, strain GAS1, active compounds read low 0.988 | S. cerevisiae deletion strains, locus YNL067W, strain RPL9B, active compounds read low 1.03 | S. cerevisiae deletion strains, locus YNL071W, strain lat1, active compounds read low 1 | S. cerevisiae deletion strains, locus YNL128W, strain TEP1, active compounds read low 1.02 | S. cerevisiae deletion strains, locus YNL153C, strain GIM3, active compounds read low 1.02 | S. cerevisiae deletion strains, locus YNL209W, strain ssb2, active compounds read low 0.994 | S. cerevisiae deletion strains, locus YNL233W, strain BNI4, active compounds read low 0.982 | S. cerevisiae deletion strains, locus YNL248C, strain rpa49, active compounds read low 0.979 | S. cerevisiae deletion strains, locus YNL250W, strain rad50, active compounds read low 0.979 | S. cerevisiae deletion strains, locus YNL271C, strain bni1, active compounds read low 0.968 | S. cerevisiae deletion strains, locus YNL298W, strain CLA4, active compounds read low 0.98 | S. cerevisiae deletion strains, locus YNL307C, strain MCK1, active compounds read low 0.992 | S. cerevisiae deletion strains, locus YNL322C, strain KRE1 (second series), active compounds read low 0.98 | S. cerevisiae deletion strains, locus YNL322C, strain KRE1, active compounds read low 1.01 | S. cerevisiae deletion strains, locus YNR049C, strain mso1, active compounds read low 0.989 | S. cerevisiae deletion strains, locus YNR052C, strain pop2, active compounds read low 0.986 | S. cerevisiae deletion strains, locus YOL006C, strain TOP1, active compounds read low 1.06 | S. cerevisiae deletion strains, locus YOL012C, strain htz1 0.953 | S. cerevisiae deletion strains, locus YOL147C, strain pex11, active compounds read low 0.993 | S. cerevisiae deletion strains, locus YOR001W, strain rrp6, active compounds read low 0.998 | S. cerevisiae deletion strains, locus YOR061W, strain CKA2, active compounds read low 1.01 | S. cerevisiae deletion strains, locus YOR069W, strain VPS5, active compounds read low 1.01 | S. cerevisiae deletion strains, locus YOR070C, strain gyp1, active compounds read low 0.986 | S. cerevisiae deletion strains, locus YOR080W, strain dia2, active compounds read low 0.963 | S. cerevisiae deletion strains, locus YOR083W, strain WHI5, active compounds read low 0.995 | S. cerevisiae deletion strains, locus YOR106W, strain vam3, active compounds read low 0.991 | S. cerevisiae deletion strains, locus YOR136W, strain idh2, active compounds read low 0.992 | S. cerevisiae deletion strains, locus YOR144C, strain elg1, active compounds read low 0.995 | S. cerevisiae deletion strains, locus YOR184W, strain ser1, active compounds read low 0.991 | S. cerevisiae deletion strains, locus YOR265W, strain rbl2, active compounds read low 0.985 | S. cerevisiae deletion strains, locus YOR270C, strain vph1, active compounds read low 1 | S. cerevisiae deletion strains, locus YOR290C, strain snf2, active compounds read low 1 | S. cerevisiae deletion strains, locus YOR316C, strain cot1, active compounds read low 0.992 | S. cerevisiae deletion strains, locus YPL051W, strain arl3, active compounds read low 0.995 | S. cerevisiae deletion strains, locus YPL055C, strain LGE1, active compounds read low 1.03 | S. cerevisiae deletion strains, locus YPL078C, strain atp4, active compounds read low 0.998 | S. cerevisiae deletion strains, locus YPL106C, strain sse1, active compounds read low 0.98 | S. cerevisiae deletion strains, locus YPL240C, strain hsp82, active compounds read low 1 | S. cerevisiae deletion strains, locus YPL241C, strain CIN2, active compounds read low 1.01 | S. cerevisiae deletion strains, locus YPR119W, strain clb2, active compounds read low 0.994 | S. cerevisiae deletion strains, locus YPR141C, strain kar3, active compounds read low 0.978 | S. cerevisiae deletion strains, locus YPR163C, strain tif3, active compounds read low 0.987 | S. cerevisiae deletion strains, locus YPR167C, strain met16, active compounds read low 0.989 | S. cerevisiae deletion strains, strain wtn01, active compounds read low 0.984 | S. cerevisiae strains, strain wild type, active compounds read low 1.01
